According to PubChem BioAssay (NCI):
This is part of a sample that, as a whole, favours compounds with a hit. Of some 83,000 tested, about 20% had one in any assay.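 A percent growth of 40 corresponds to 60% growth inhibition; 0 means no net growth; -100 means all cells died. Active threshold: below 10.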 Values without a mark were called inactive. The source made the active and inactive calls.

Columns and labels:
Assay in all cases: NCI-60 one-dose screen, 48 h (100 = growth as untreated, 0 = no growth, -100 = all killed)
HCT-15 colon = settings: 10 µM unless noted
HT29 colon = settings: 10 µM unless noted
SNB-75 CNS = settings: 10 µM unless noted
SNB-19 CNS = settings: 10 µM unless noted
PC-3 prostate = settings: 10 µM unless noted
SK-MEL-5 melanoma = settings: 10 µM unless noted
UACC-62 melanoma = settings: 10 µM unless noted
LOX IMVI melanoma = settings: 10 µM
SK-MEL-28 melanoma = settings: 10 µM unless noted
U251 CNS = settings: 10 µM unless noted

| Structure (SMILES) | growth (HCT-15 colon) [%] | growth (HT29 colon) | growth (SNB-75 CNS) | growth (SNB-19 CNS) [%] | growth (PC-3 prostate) [%] | growth (SK-MEL-5 melanoma) [%] | growth (UACC-62 melanoma) [%] | growth (LOX IMVI melanoma) [%] | growth (SK-MEL-28 melanoma) [%] | growth (U251 CNS) [%] |
| --- | --- | --- | --- | --- | --- | --- | --- | --- | --- | --- |
| O=Cc1ccc(Cl)c(Cl)c1 | 110 | 106% | 88.4% | 111 | 94.6 | 110 | 102 | 95 | 107 |  |
| CCCCCCCCCCCCCC/C=C\C(CC(=O)O)C(=O)O (stereo not given) | 107 | 103% | 90.1% | 103 | 96.2 | 104 | 100 | 110 | 108 |  |
| Cc1ccc(NC(=S)N2CCOCC2)cc1C | 86.2 | 114% | 106% | 94.5 | 104 | 96.5 | 94 | 82.3 | 111 |  |
| CCOC(=O)c1ccc(Nc2sc(C(=O)c3ccc(Br)cc3)c(N)c2C#N)cc1 | 27 | 2.05% (active) | -18.6% (active) | 62.5 | 17.5 | 12.6 | 36.7 | 38.8 | 36.3 |  |
| CCOC(=O)CNC(=O)Sc1ccc(C(C)(C)C)cc1 | 94.3 | 114% | 75.7% | 103 | 106 | 107 | 91 | 83.9 | 113 |  |
| CSCCC(NC(=O)C(Cl)Cl)C(=O)O (stereo not given) | 102 | 100% | 85.6% | 107 | 89 | 99.8 | 95.8 | 98.4 | 97 |  |
| CCCOCc1cn[nH]n1 | 106 | 105% | 98.1% | 115 | 102 | 106 | 98.2 | 98.6 | 109 |  |
| O=[N+]([O-])c1ccc2[nH]c(=S)n(/C=C(/c3ccc(Cl)cc3Cl)S(=O)(=O)Cc3ccc(Cl)cc3Cl)c2c1 | 101 | 98.9% | 108% | 102 | 94.7 | 101 | 101 | 98.6 | 110 |  |
| Nc1ccc2ccccc2c1-c1c(N)ccc2ccccc12 | 30.7 | 7.41% (active) | 42.7% | 44.1 | 31.2 | 25.5 | 24.9 | 36.8 | 56.4 |  |
| COC1OC(C(COC(C)=O)OC(C)=O)C(OC(C)=O)C(OC(C)=O)C1OC(C)=O (stereo not given) | 92.5 | 105% | 97.6% | 99.4 | 107 | 106 | 110 | 103 | 105 |  |
| CCc1ccccc1C(=O)N(CC)CC | 103 | 106% | 90.6% | 105 | 102 |  | 99.5 | 99.2 | 102 |  |
| CCOC(=O)CO | 115 | 107% | 94.1% | 105 | 101 | 107 | 103 | 107 | 114 |  |
| CC(=O)OC/C(C)=C\CC(C)COC(C)=O (stereo not given) | 98.8 | 113% | 81.5% | 94.9 | 93.9 | 104 | 101 | 98.8 | 94.6 |  |
| Cc1ccc(C2CCCCC2)cc1Br | 100 | 95.8% | 98.4% | 95.6 | 94 | 102 |  | 103 | 101 |  |
| CCC(=O)Oc1ccc2ccccc2c1 |  | 104% | 82.4% | 97.9 | 77 | 91.6 | 92.1 | 92.2 | 110 | 93.9 |
| CCOC(=O)C(C#N)=C1CCN(C)CC1 |  | 113% | 102% | 101 | 87.7 | 111 | 103 | 109 | 134 | 104 |
| C#CC(O)c1ccccc1 (stereo not given) |  | 105% | 103% | 104 | 97.3 | 97.8 | 103 | 103 | 109 | 97.2 |

| Structure (SMILES) | growth (HCT-15 colon) [%] | growth (HT29 colon) | growth (SNB-75 CNS) | growth (SNB-19 CNS) [%] | growth (PC-3 prostate) [%] | growth (SK-MEL-5 melanoma) [%] | growth (UACC-62 melanoma) [%] | growth (LOX IMVI melanoma) [%] | growth (SK-MEL-28 melanoma) [%] | growth (U251 CNS) [%] |
| --- | --- | --- | --- | --- | --- | --- | --- | --- | --- | --- |
| CSc1cnc2ccccc2n1 |  | 83.2% | 107% | 99.5 | 89.6 | 105 | 97.1 | 96.4 | 110 | 94.1 |
| COc1cc(OC)c2cc(C(=O)c3ccc(C#N)cc3)c(=O)oc2c1 |  | 104% | 85.5% | 88.5 | 107 |  | 91.8 |  | 99.5 | 105 |
| CC(C)OCC(CCl)OC(=O)Nc1ccccc1 (stereo not given) |  | 102% | 92.2% | 105 | 98.8 | 101 | 101 | 97 | 111 |  |
| C=C1C(=O)C2CCN1CC2 |  | 89.8% | 89.2% | 105 | 101 | 104 | 97.3 | 98.9 | 95.6 |  |
| COC(=O)Cc1cc(COC(C)=O)ccc1C |  | 96.6% | 97.8% | 113 | 92.6 | 110 | 104 | 108 | 113 | 109 |
| C#CCSc1nnnn1-c1ccccc1 |  | 96% | 73.2% | 97.5 | 89.4 | 91.1 | 101 | 95.1 |  | 36.7 |
| C=COC(=O)C(C)(C)C |  | 104% | 90.4% | 95.3 | 95.3 | 99.9 | 99.9 | 96.4 | 108 | 99.4 |
| CC1CC2C3CCC4=CC(=O)CCC4(C)C3CCC2(C)C1(O)C(=O)CO (stereo not given) |  | 97.4% | 110% | 110 | 93.9 | 104 | 108 |  | 109 | 108 |
| Cc1ccc(/C=N/NC(N)=S)s1 |  | 110% | 91.2% | 103 | 92.2 |  | 102 | 101 | 113 | 102 |
| Clc1ncnc2nc[nH]c12 |  | 107% | 82.9% | 96.4 | 96.4 | 98.9 | 91.1 | 95.1 | 99.8 | 103 |
| NC(CO)(CO)c1ccccc1 |  | 100% | 88.7% | 107 | 100 |  | 101 | 101 | 106 | 97.3 |
| Cc1ccc(OC(=O)c2ccccc2)cc1 |  | 95.3% | 108% | 109 | 105 | 101 | 112 | 105 | 120 | 94.8 |
| CC(=O)OC(C)c1cccc(C#N)c1 (stereo not given) |  | 104% | 89.7% | 105 | 96.4 | 99.1 | 104 | 101 | 114 | 99 |
| COC(=O)C1=C(C)C(=O)CC1 |  | 98.3% | 94.4% | 104 | 96.2 | 110 | 100 | 118 | 110 | 115 |
| CCOC(=O)c1cc(Cl)c(O)c(Cl)c1 |  | 103% | 103% | 106 | 101 | 102 | 105 | 102 | 106 | 104 |
| N#Cc1ccc2nc[nH]c2c1 |  | 112% | 95.5% | 111 | 105 | 102 | 105 | 101 | 108 | 101 |
| CC(C)C(=O)OCCOc1ccc(C(C)(C)C)cc1 |  | 93.1% | 94.1% | 98.8 | 91.6 | 102 |  | 95.8 | 110 | 88.4 |
